Our source for the Potency values is PubChem BioAssay (NCATS).

Records with an inconclusive call do not appear. Where a call stands in place of a potency, no number is given. Calls of active or inactive are those of the source. Calls follow the shape of the dose curve; as a rule, active = well fitted inhibition curve with a large enough effect; inconclusive = small, poorly fitted or top-dose-only effect, or effect the other way; inactive = flat fitted curve, though single readings scatter.
Potency is read from the fitted curve at half-maximal effect.

ATPase family AAA domain-containing protein 5 (Homo sapiens), sequence (Q96QE3 whole entry, looked up, the tested form may be a part): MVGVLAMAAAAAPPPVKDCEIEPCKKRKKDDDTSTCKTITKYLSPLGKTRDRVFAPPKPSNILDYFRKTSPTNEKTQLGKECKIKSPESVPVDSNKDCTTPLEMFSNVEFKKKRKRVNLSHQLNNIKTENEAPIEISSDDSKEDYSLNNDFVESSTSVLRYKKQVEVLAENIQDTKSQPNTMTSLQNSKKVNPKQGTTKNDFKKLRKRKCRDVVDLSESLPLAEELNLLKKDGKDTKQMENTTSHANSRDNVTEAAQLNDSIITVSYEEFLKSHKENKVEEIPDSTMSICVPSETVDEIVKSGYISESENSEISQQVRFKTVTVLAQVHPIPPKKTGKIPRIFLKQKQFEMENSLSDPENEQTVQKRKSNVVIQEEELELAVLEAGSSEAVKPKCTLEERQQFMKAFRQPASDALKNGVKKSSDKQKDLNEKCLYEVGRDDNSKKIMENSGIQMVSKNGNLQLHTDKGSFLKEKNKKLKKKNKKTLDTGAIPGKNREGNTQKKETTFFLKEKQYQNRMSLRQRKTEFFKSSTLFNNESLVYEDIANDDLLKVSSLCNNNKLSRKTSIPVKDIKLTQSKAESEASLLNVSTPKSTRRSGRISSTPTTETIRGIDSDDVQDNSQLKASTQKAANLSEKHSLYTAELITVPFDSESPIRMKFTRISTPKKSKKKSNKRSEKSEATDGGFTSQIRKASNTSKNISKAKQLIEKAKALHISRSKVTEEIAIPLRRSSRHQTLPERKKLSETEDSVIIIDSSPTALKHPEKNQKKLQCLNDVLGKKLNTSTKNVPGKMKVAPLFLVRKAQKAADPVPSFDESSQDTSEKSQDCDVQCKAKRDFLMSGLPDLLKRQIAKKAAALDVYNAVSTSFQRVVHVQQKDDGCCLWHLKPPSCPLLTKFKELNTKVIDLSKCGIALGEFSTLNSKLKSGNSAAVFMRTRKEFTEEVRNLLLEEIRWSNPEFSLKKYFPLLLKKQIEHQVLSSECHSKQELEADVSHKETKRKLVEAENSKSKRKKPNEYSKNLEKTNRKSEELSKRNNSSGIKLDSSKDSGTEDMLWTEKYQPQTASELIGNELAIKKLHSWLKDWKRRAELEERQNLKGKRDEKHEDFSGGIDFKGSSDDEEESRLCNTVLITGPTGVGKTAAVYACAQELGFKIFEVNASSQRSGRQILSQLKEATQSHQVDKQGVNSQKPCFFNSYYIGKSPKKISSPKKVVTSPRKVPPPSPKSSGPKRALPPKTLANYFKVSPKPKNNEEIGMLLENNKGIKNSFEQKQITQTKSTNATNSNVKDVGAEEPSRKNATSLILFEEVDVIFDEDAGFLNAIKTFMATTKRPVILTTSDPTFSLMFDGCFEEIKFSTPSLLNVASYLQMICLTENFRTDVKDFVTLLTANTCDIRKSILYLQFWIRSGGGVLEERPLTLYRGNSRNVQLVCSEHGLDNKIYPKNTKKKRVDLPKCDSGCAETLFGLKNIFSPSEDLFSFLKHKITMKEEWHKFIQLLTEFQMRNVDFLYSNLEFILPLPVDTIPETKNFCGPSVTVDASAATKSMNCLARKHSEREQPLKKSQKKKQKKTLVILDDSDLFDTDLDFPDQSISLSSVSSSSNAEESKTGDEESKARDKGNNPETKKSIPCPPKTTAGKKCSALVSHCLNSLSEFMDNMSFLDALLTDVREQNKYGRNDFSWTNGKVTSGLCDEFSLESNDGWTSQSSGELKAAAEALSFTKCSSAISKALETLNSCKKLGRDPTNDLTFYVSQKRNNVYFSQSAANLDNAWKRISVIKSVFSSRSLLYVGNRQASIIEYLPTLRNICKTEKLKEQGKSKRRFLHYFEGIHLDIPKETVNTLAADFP

This experiment has as its target ATPase family AAA domain-containing protein 5 (Homo sapiens) (UniProt Q96QE3). The experiment can be described thus: Validation screen for small molecules that inhibit ELG1-dependent DNA repair in human embryonic kidney (HEK293T) cells expressing luciferase-tagged ELG1 (AID 493107). Also: nearly all actives have a fitted effect of over 70% in size. The note with it: HEK293T ELG1-luciferase level, luminescence, 5-fluorouridine co-treatment, 16 h; series mostly up to 46.1 µM. The source says:
NIH Molecular Libraries Probe Production Network [MLPCN]
NIH Chemical Genomics Center [NCGC]
Assay Provider: Kyungjae Myung, NHGRI, NIH
Keywords: MLPCN, qHTS, NCGC, genotoxicity, cancer
Cancer cells divide rapidly compared to normal cells in the body. During cell division, cancer cells need to duplicate their genome by DNA replication. The failure of genome duplication leads to cancer cells' death. Therefore, inhibitors of DNA replication could specifically kill cancer cells. Based on this concept, many chemotherapeutic agents were developed and have been used to treat cancer patients. However, there are a limited number of agents available in the clinical setting, and some of those that do exist have low efficacy and severe side effects. Therefore, if we can find the compounds that effectively block DNA replication either by directly damaging DNA or by inhibiting other cellular mechanisms, the options for cancer treatment will be broadened. With this in mind, we developed a quantitative high-throughput ELG1-luciferase reporter gene assay. Small molecules that specifically block ELG1 function in response to DNA damage can be identified by monitoring the suppression of luciferase activity. Since ELG1 defines a pathway for repairing DNA damage, agents blocking ELG1 function can be used to sensitize cancer cells to chemotherapeutic agents whose mechanism of action involves the induction of DNA damage.
For genotoxicity screening, 2,000 cells in 4 uL/well were dispensed into white, solid-bottom 1536-well plates using a solenoid-based dispenser. Following transfer of 1 uL 5-Fluorouridine and 23 nL compound or DMSO vehicle by a pin tool, the plates were incubated 16 hr at 37 °C and 5% CO2. 5 ul ONE-Glo (Promega) was then added to each plate and following a 30 min incubation at room temperature, luciferase activity was quantified on a ViewLux CCD-based plate reader.
Turning to `N[C@@H](CS(=O)O)C(=O)O`, the Potency entry is “inactive”. For the compound `O=C(O)CCC(=O)N1CCCC1C(=O)O` (stereo not given), the Potency entry was “inactive”. Regarding `N=C(N)c1ccccc1`, the Potency entry is “inactive”.

For `NCCCNCCCCNCCCN`, the Potency entry is “inactive”.

For `c1ccc2c(c1)CC(N1CCN(c3cccc4c3OCCO4)CC1)C2`, the Potency entry is “inactive”.

With `NC(N)=[N+]1CCc2ccccc2C1`, the Potency result was “inactive”. In the case of `O=c1ccc2c(OCCCCc3ccccc3)c3ccoc3cc2o1`, the Potency result is “inactive”. Regarding `CCCCCC(O)CCCC(=O)O` (stereo not given), the Potency entry is “inactive”.

Take `CC1CNCCN1S(=O)(=O)c1cccc2cnccc12` (stereo not given): the Potency is 8.2 µM (active).

Consider `CCCCCCC/C=C\CCCCCCCCC(=O)O`, for which the Potency result was “inactive”. Turning to `O=C(O)C1CCNCC1`, the Potency entry was “inactive”. For the compound `Cc1ccc([N+](=O)[O-])cc1S(=O)(=O)N(C)C`, the Potency entry was “inactive”. As to `COc1cccc(OC)c1OCCNCC1CSc2ccccc2O1` (stereo not given), the Potency entry is “inactive”. On to `CC(=O)SC1CC2=CC(=O)CC[C@]2(C)C2CC[C@@]3(C)C(CC[C@@]34CCC(=O)O4)C12` (stereo not given in full), for which the Potency is 7.3 µM (active).

For `COc1ccccc1N1CCN(CCCCNC(=O)c2ccc3ccccc3c2)CC1`, the Potency entry is “inactive”. The entry for `Cc1nc(N=Nc2ccc(C(=O)O)cc2)c(COP(=O)(O)O)c(C=O)c1O` is “inactive”. Regarding `CC(=O)[C@H]1CCC2C3CC=C4C[C@@H](OS(=O)(=O)O)CC[C@]4(C)C3CC[C@@]21C` (stereo not given in full), the Potency entry is “inactive”. The entry for `N[C@@H](CCC(=O)N[C@H](CSN=O)C(=O)NCC(=O)O)C(=O)O` is “inactive”; for `CC(C)C[C@H](NC(=O)[C@H](O)[C@H](N)Cc1ccccc1)C(=O)O` it is “inactive”; for `O=C(O)C1=CCCN(CCON=C(c2ccccc2)c2ccccc2)C1` it is “inactive”. In the case of `Cn1c(=O)c2[nH]c(C3CCCC3)nc2n(C)c1=O`, the Potency result was “inactive”.

Take `CN(C)C(=O)/N=N/C(=O)N(C)C`: the Potency result was “inactive”. Take `Nc1ccc(-c2nc3ccc(-c4nc5ccc(N)cc5[nH]4)cc3[nH]2)cc1`: the Potency entry was “inactive”.

With `CCN(c1nc(N)c(C(=O)N=C(N)N)nc1Cl)C(C)C`, the Potency entry was “inactive”. For the compound `CC(=O)O[C@H]1CC2(C)[C@@H](C[C@@H](O)[C@H]3[C@@]4(C)CC[C@@H](O)[C@@H](C)[C@@H]4CC[C@@]32C)C1=C(CCC=C(C)C)C(=O)O` (stereo not given in full), the Potency result was “inactive”. To `Cc1nc2n(c(=O)c1CCN1CCC(c3noc4cc(F)ccc34)CC1)CCCC2O` (stereo not given) belongs “inactive”; to `N[C@H](C(=O)O)[C@H](Cc1ccccc1)C(=O)O`, “inactive”. On to `NC(N)=NC(N)=Nc1cccc(Cl)c1`, for which the Potency result was “inactive”. The entry for `COc1cc(/C=C(\C#N)C(=O)Nc2nnc(C(F)(F)F)s2)ccc1OCc1ccc(C(F)(F)F)cc1C(F)(F)F` is “inactive”; for `CN1CCC2(CCN3CCc4c(oc5ccccc45)C3C2)N(C)C1=O` (stereo not given) it is “inactive”; for `N#Cc1cc([N+](=O)[O-])c2sc(C(N)=O)[n+]([O-])c2c1` it is 16.4 µM (active). Turning to `O=C(N[C@@H](Cc1ccccc1)C(=O)CCl)OCc1ccccc1`, the Potency was 8.2 µM (active). On to `CCCn1c(=O)c2c(ncn2C)n(CCC)c1=O`, for which the Potency result was “inactive”.

With `C=CCN1CCc2c(cc(O)c(O)c2Br)[C@@H](c2ccccc2)C1`, the Potency result is “inactive”.

On to `CCCCCCCCCCCCCCC[C@H](O)[C@H](N)CO`, for which the Potency entry was “inactive”. For the compound `N[C@@H](Cc1c[nH]c2ccccc12)C(=O)O`, the Potency result was “inactive”. For the compound `Cc1ccccc1/C=C/C1=NCCN1`, the Potency entry was “inactive”. In the case of `O[Si](CCCN1CCCCC1)(c1ccc(F)cc1)C1CCCCC1` (stereo not given), the Potency result is “inactive”. In the case of `NC(Cc1cccc(-c2ccccc2CP(=O)(O)O)c1)C(=O)O` (stereo not given), the Potency result is “inactive”. As to `NCC(O)C1CCCCCCC1` (stereo not given), the Potency result was “inactive”.
